Measured values as given in PubChem BioAssay (NCI).
Compounds without any hit were thinned out: in the full panel of roughly 79,000, 15% have a hit. Activity calls are given as the source filed them. No stated cut-off is given here; in the data, active means growth inhibition above about 70%; inactive means the rest.

Legend:
[1] = NCI Yeast Anticancer Drug Screen. Data for the rad50 strain (AID 155);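 further: 0% = growth of vehicle-only cultures of the same strain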; settings: S. cerevisiae rad50 strain growth inhibition, stronger effect = higher value
Method in brief: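 Vehicle-treated cultures provide the reference for the growth inhibition reported for compound-exposed, repair-deficient yeast.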

[2] = NCI Yeast Anticancer Drug Screen. Data for the mec2-1 strain (AID 157); settings: S. cerevisiae mec2-1 strain, stronger effect = higher value
Method in brief: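 Yeast mec2-1 mutant treated with compound. Readout: growth inhibition vs vehicle controls.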

[3] = NCI Yeast Anticancer Drug Screen. Data for the sgs1 mgt1 strain (AID 161);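 further: 0% = growth of cultures given vehicle only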; settings: S. cerevisiae sgs1 mgt1 strain, stronger effect = higher value
Method in brief: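 Mutant yeast exposed to compound; growth scored against vehicle-only wells.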

[4] = NCI Yeast Anticancer Drug Screen. Data for the cln2 rad14 strain (AID 165);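 further: 0% = growth equal to vehicle treated cultures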; settings: S. cerevisiae cln2 rad14 strain, stronger effect = higher value
Method in brief: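 cln2 rad14 yeast strain; compound exposure; growth inhibition read vs vehicle controls.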

[5] = NCI Yeast Anticancer Drug Screen. Data for the bub3 strain (AID 167); settings: S. cerevisiae bub3 mutant strain, stronger effect = higher value
Method in brief: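 Mutant yeast screening strain plus compound; vehicle-treated cultures serve as the 0% inhibition reference.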

[6] = NCI Yeast Anticancer Drug Screen. Data for the mlh1 rad18 strain (AID 175); settings: S. cerevisiae mlh1 rad18 strain growth inhibition, stronger effect = higher value
Method in brief: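 Yeast w/ defined DNA-repair lesions; compound exposure; growth vs vehicle controls → % inhibition.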

[7] = at 5.0 µM (retest, dose inferred, filed as 0.5)
[8] = at 50.0 µM (retest, dose inferred, filed as 5.0)

Measured: growth inhibition

CN(C)Cc1ccccc1C(=O)C(=O)c1ccccc1CN(C)C
active: [2]; [8] 70% | [6]; [8] 73%
inactive: [1]; [7] -9% | [1]; [8] 48% | [1]; at 50.0 µM -3.15% | [2]; [7] 1% | [2]; at 50.0 µM 3% | [3]; [7] -5% | [3]; [8] 3% | [3]; at 50.0 µM -6.5% | [4]; [7] 9% | [4]; [8] 0% | [4]; at 50.0 µM 46.3% | [5]; [7] 10% | [5]; [8] 7% | [5]; at 50.0 µM 57.8% | [6]; [7] -4% | [6]; at 50.0 µM 6.45%

c1ccc2c(Nc3ccc(Oc4ccc(Nc5c6ccccc6nc6ccccc56)cc4)cc3)c3ccccc3nc2c1
inactive: [1]; [7] 50% | [2]; [7] 8% | [2]; at 50.0 µM 6.6% | [3]; [7] 31% | [3]; at 50.0 µM -22.9% | [4]; [7] 6% | [4]; at 50.0 µM 6.45% | [5]; [7] 10% | [5]; at 50.0 µM -1.8% | [6]; [7] 20% | [6]; at 50.0 µM 10.3%
active: [1]; [8] 99% | [1]; at 50.0 µM 82.8% | [2]; [8] 100% | [3]; [8] 99% | [4]; [8] 99% | [5]; [8] 99% | [6]; [8] 99%

CCN(CC)c1ccc(/C=C2/C[N+](C)(C)C/C(=C/c3ccc(N(CC)CC)cc3)C2=O)cc1
inactive: [1]; [7] -17% | [2]; [7] -19% | [3]; [7] -13% | [4]; [7] 4% | [5]; [7] -20% | [6]; [7] -6%
active: [1]; [8] 95% | [1]; at 50.0 µM 79.5% | [2]; [8] 91% | [2]; at 50.0 µM 78.5% | [3]; [8] 97% | [3]; at 50.0 µM 79.2% | [4]; [8] 95% | [4]; at 50.0 µM 76.5% | [5]; [8] 80% | [5]; at 50.0 µM 81.5% | [6]; [8] 96% | [6]; at 50.0 µM 82.2%

N#CC1=C(N)OC(c2ccccc2)=C(C#N)C1c1ccccc1 (stereo not given)
active: [1]; [7] 90% | [1]; [8] 99% | [1]; at 50.0 µM 99.2% | [2]; [7] 97% | [2]; [8] 100% | [2]; at 50.0 µM 99.5% | [3]; [7] 96% | [3]; [8] 100% | [3]; at 50.0 µM 99.3% | [4]; [7] 98% | [4]; [8] 99% | [4]; at 50.0 µM 99.2% | [5]; [7] 98% | [5]; [8] 99% | [5]; at 50.0 µM 99.5% | [6]; [7] 97% | [6]; [8] 99% | [6]; at 50.0 µM 99.3%

O=C(O)c1cccc(N=Nc2c(S(=O)(=O)O)ccc3c2C(=O)c2ccccc2C3=O)c1O
inactive: [1]; [7] 17% | [1]; [8] 38% | [1]; at 50.0 µM 30.4% | [2]; [7] 8% | [2]; [8] 17% | [2]; at 50.0 µM 36.8% | [3]; [7] 8% | [3]; [8] 38% | [3]; at 50.0 µM -2.5% | [4]; [7] -21% | [4]; [8] 17% | [5]; [7] -11% | [5]; [8] 25% | [5]; at 50.0 µM -15.2% | [6]; [7] 29% | [6]; [8] 28%
active: [4]; at 50.0 µM 71.1% | [6]; at 50.0 µM 85.6%

CCOC(=O)/C(=N/NS(=O)(=O)c1c(C)cc(C)cc1C)c1ccco1
active: [5]; at 50.0 µM 79.8% | [6]; at 50.0 µM 80.7%
inactive: [1]; [7] -2% | [1]; [8] 13% | [1]; at 50.0 µM 64.6% | [2]; [7] -2% | [2]; [8] 25% | [2]; at 50.0 µM 45.5% | [3]; [7] 2% | [3]; [8] 41% | [3]; at 50.0 µM 50.4% | [4]; [7] 0% | [4]; [8] -4% | [4]; at 50.0 µM 38.3% | [5]; [7] 1% | [5]; [8] 29% | [6]; [7] 4% | [6]; [8] 34%

CC1=NC(C)C(C)S1 (stereo not given)
inactive: [1]; [7] -1% | [1]; [8] 3% | [1]; at 50.0 µM 9.45% | [2]; [7] 0% | [2]; [8] 0% | [2]; at 50.0 µM 5.5% | [3]; [7] -1% | [3]; [8] 1% | [3]; at 50.0 µM -2.5% | [4]; [7] 4% | [4]; [8] 0% | [4]; at 50.0 µM 16.1% | [5]; [7] 3% | [5]; [8] 3% | [5]; at 50.0 µM 55.9% | [6]; [7] 2% | [6]; [8] 4% | [6]; at 50.0 µM 12.7%

O=C1c2ccccc2C(=O)N1C(=NCc1ccccc1)c1ccccc1
active: [1]; [8] 70% | [6]; [8] 78% | [6]; at 50.0 µM 83.2%
inactive: [1]; [7] 7% | [1]; at 50.0 µM 64.2% | [2]; [7] 2% | [2]; [8] 68% | [2]; at 50.0 µM 63.4% | [3]; [7] 4% | [3]; [8] 42% | [3]; at 50.0 µM 64% | [4]; [7] 3% | [4]; [8] 64% | [4]; at 50.0 µM 5.55% | [5]; [7] -3% | [5]; [8] 66% | [5]; at 50.0 µM 55.2% | [6]; [7] 4%

CN(C)c1ccc(/C=C2/Oc3ccc(Cl)cc3C2=O)cc1
active: [1]; [8] 98% | [1]; at 50.0 µM 87.8% | [2]; [8] 98% | [2]; at 50.0 µM 90.7% | [3]; [8] 97% | [3]; at 50.0 µM 89.5% | [4]; [8] 97% | [4]; at 50.0 µM 89% | [5]; [8] 98% | [5]; at 50.0 µM 89.9% | [6]; [8] 97% | [6]; at 50.0 µM 86%
inactive: [1]; [7] -2% | [2]; [7] 25% | [3]; [7] -5% | [4]; [7] 28% | [5]; [7] -24% | [6]; [7] 19%

O=C(c1c(F)c(F)c(F)c(F)c1F)n1c(=S)n(C(=O)c2c(F)c(F)c(F)c(F)c2F)c2ccccc21
inactive: [1]; [7] 11% | [1]; at 50.0 µM 42% | [2]; [7] 19% | [3]; [7] 14% | [3]; at 50.0 µM 62.3% | [4]; [7] -2% | [4]; [8] 53% | [4]; at 50.0 µM 8.45% | [5]; [7] 2% | [5]; at 50.0 µM 49.1% | [6]; [7] 29%
active: [1]; [8] 96% | [2]; [8] 90% | [2]; at 50.0 µM 71.4% | [3]; [8] 93% | [5]; [8] 91% | [6]; [8] 95% | [6]; at 50.0 µM 86.1%
